Screening data as filed in PubChem BioAssay.
In the library only some 4.4% were active in any assay of this set; here they are far more common.
HPGD inh = inhibitors of human 15-hydroxyprostaglandin dehydrogenase (HPGD) | purified HPGD, NADH fluorescence kinetic, PGE2 substrate | Potency, µM, usual class: inhibitors | 4.3% of 150,000 active; active means well fitted inhibition curve with a large enough effect, not every such curve was filed as active; inconclusive means small, poorly fitted or top-dose-only effect, or another doubt; inactive means no such curve, though single readings can be large or run the other way
Target sequence (P15428 whole entry, looked up): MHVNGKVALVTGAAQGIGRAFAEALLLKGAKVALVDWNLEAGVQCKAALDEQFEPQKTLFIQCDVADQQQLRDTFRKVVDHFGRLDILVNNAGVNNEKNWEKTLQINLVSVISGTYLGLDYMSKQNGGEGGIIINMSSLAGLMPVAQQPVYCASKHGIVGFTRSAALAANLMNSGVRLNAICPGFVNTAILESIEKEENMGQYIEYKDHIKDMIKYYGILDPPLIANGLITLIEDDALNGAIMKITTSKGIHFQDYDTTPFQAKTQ
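20 nM HPGD preincubated 15 min at room temperature with compound in 50 mM Tris-HCl pH 8, 0.01% Tween 20. Started with 1 mM NAD+ and 30 uM prostaglandin E2; NADH fluorescence (360/450 nm) read 5 times over 30-s intervals, last minus first.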
p53ts 39C kill = kills p53ts cells at the nonpermissive temperature; H1299-p53A138V viability at 39C, ATP luminescence, 24 h; Potency, µM (highest dose often 46.1 µM), actives largely listed as cytotoxic; 1.5% of 130,000 active; further: nearly all actives have a fitted effect of over 55% in size
12-hLO inh = 12-hLO (ALOX12) enzyme inhibition | purified 12-hLO, xylenol orange hydroperoxide absorbance | Potency, µM (series often up to 57.1 µM), most hits filed as inhibitors | 0.12% of 150,000 active | P18054; further: nearly all actives have a fitted effect of over 55% in size
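Hydroperoxide output read as Fe(III)-xylenol orange absorbance, 573-to-405 nm ratio, after 30 min reaction with 40 uM arachidonic acid. Enzyme: 150 nM purified human 12hLO, 15 min compound preincubation; 25 mM Hepes pH 7.0, room temperature.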
p53ts 32C tox = p53ts cell cytotoxicity, permissive temperature. H1299-p53A138V at 32C, ATP luminescence viability, 24 h. Potency, µM (titrated, usually from 46.1 µM), actives largely listed as cytotoxic. 0.93% of 130,000 active. AID 924; further: nearly all actives have a fitted effect of over 55% in size
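H1299-p53 A138V cells (temperature-sensitive p53) exposed 24 h to up to 46 uM compound at 32C, where p53 is wild-type in conformation. Viability read as ATP luminescence and normalised to DMSO and 100 uM tamoxifen. AC50 fitted with the Hill equation.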
Hits are given with their value; – = inactive; ? = inconclusive; · = no result shown; [ ] = remark or other dose. Unless noted, the call rests on the fitted dose curve; in most records, active means well fitted curve in the direction sought with a large enough effect; inconclusive means small, poorly fitted or top-dose-only effect, or another doubt; inactive means no such curve, though single readings can be large; an effect the other way counts as inactive or inconclusive.

SMILES	HPGD inh	p53ts 39C kill	12-hLO inh	p53ts 32C tox
CCOCCCNCC(O)c1ccccc1 (stereo not drawn)	–	–	–	·
O=C(c1ccc(-c2ccccc2)cc1)c1ccccc1C(=O)N1CCOCC1	–	·	–	·
COCCCNC(=O)c1ccc2c(c1)nc(C)n2-c1cccc(C)c1	·	–	·	–
COc1cc(C)ccc1OCCOc1c(C)cc(Cl)cc1Cl	–	·	–	·
Cc1cc(Nc2ccccc2)nc(-c2ccccc2O)n1	–	–	–	–
Nn1c(SCc2cccc3ccccc23)nnc1-c1ccco1	14.1µM	–	–	–
CCOc1ccccc1NS(=O)(=O)c1ccc2c(c1)CC(C)N2C(=O)C1CC1 (stereo not drawn)	·	–	·	–
Cc1ccc(-c2n[nH]c(=S)n2/N=C/C=C/c2ccccc2[N+](=O)[O-])cc1	2.82µM	·	–	·
O=C1C2C3C=CC(C3)C2C(=O)N1/N=C/c1cn(Cc2ccccc2)c2ccccc12 (stereo not drawn)	–	·	–	·
COc1cccc(NC(=O)CSc2nnc(-c3cccc(OC)c3)o2)c1	·	10µM	·	12.6µM
Cc1nn(-c2ccccc2Cl)c(Cl)c1/C=N/Nc1cccc(C(=O)O)c1	13µM	11µM	–	11µM
CC(C)(C)Nc1ncnc2c1cnn2-c1ccccc1	25µM	10µM	–	7.9µM
CCOC(=O)c1ccc(NS(C)(=O)=O)cc1	?	·	–	·
c1ccc(-c2nn3c(C4COc5ccccc5O4)nnc3s2)cc1 (stereo not drawn)	·	–	·	–
O=C(CSc1nc(=O)n(Cc2ccco2)c2c1CCC2)Nc1cccc(F)c1	·	–	·	–
COc1cccc(-n2c(C)nc3cc(C(=O)O)ccc32)c1	–	–	–	–
CCN(CC)CCCC(C)Nc1c2ccc(Cl)cc2nc2ccc(OC)cc12 (stereo not drawn)	?	10µM	–	5µM
COc1ccc(-c2nc3cc(C)ccn3c2NC(=O)c2cccc(F)c2)cc1	·	–	·	–
Cc1cc(Br)c(OCc2ccc(C(=O)N/N=C3\CC4CC=CC34)cc2)c(Br)c1 (stereo not drawn)	13µM	·	–	·
Cc1ccccc1NC(=O)CN1C(=O)C2C3CC(C(Br)C3Br)C2C1=O (stereo not drawn)	14µM	·	–	·
Fc1ccc(C2=Nn3c(nnc3-c3n[nH]c4c3CCC4)SC2)cc1	–	–	–	–
O=C1c2ccccc2C(=O)N1CCCCSc1nc2ccccc2o1	25.1µM	·	–	·
O=[N+]([O-])c1ccccc1N=Nc1c(O)[nH]c2ccc(S(=O)(=O)O)cc12	3.98µM	–[9.22 µM]	–[11.4 µM]	–[9.22 µM]
CC(C)C(=O)Nc1ccc(NC(=O)c2cccnc2)cn1	–	·	–	·
c1ccc(Cc2nnc3sc(C4COc5ccccc5O4)nn23)cc1 (stereo not drawn)	14.1µM	–	–	–
SMILES	HPGD inh	p53ts 39C kill	12-hLO inh	p53ts 32C tox
CCCc1nn2cc(-c3ccc(C)c(C)c3)nc2s1	·	7.9µM	·	7.9µM
c1ccc(OCc2nn3c(-c4ccncc4)nnc3s2)cc1	–	–	–	–
CC(C)c1cnc2c(c1SCC(=O)N1CCCCC1)c(=O)n(C)c(=O)n2C	·	–	·	–
COc1cc(CN(C(=O)c2ccc(C)cc2)c2ccccn2)cc(OC)c1OC	·	–	·	–
O=C(NCc1ccc(N2CCCC2=O)cc1)NC1CCCCC1	22µM	–	–	–
O=C(NCc1ccco1)c1cnn2c1NC(c1ccccc1)CC2C(F)(F)F (stereo not drawn)	28.2µM	·	–	·
CCOC(=O)c1c(NC(=O)C2C3CCC(O3)C2C(=O)O)sc(C)c1-c1ccc(F)cc1 (stereo not drawn)	–	·	–	·
COc1ccc(N=NC2=C(O)CC(C)(C)CC2=O)cc1	31.6µM	·	–	·
O=c1[nH]cnc2c1sc(=S)n2-c1ccccc1	14.1µM	–	–	–
COc1ccc(-c2nc(CSCC(=O)NCCc3ccc(OC)c(OC)c3)c(C)o2)cc1	·	–	·	–
O=C(N/N=C/c1ccc(O)cc1)c1ccc(NC(=O)c2ccccc2Br)cc1	14µM	·	–	·
Cc1cccc(CS(=O)(=O)c2ncc(Cl)c(C(=O)NCc3ccccc3)n2)c1	·	5µM	·	25µM
COC(=O)C1C2C=CC(C3CC23)C1C(=O)OCC(=O)c1ccccc1 (stereo not drawn)	–	·	–	·
COCCCN=C(c1ccco1)n1c(=S)nc(-c2ccco2)n(CCCOC)c1=S	28µM	–	–	–
O=P(CO)(Cc1ccccc1)Cc1ccccc1	16µM	–	–	–
O=C(Nc1sc2c(c1C(=O)O)CCC2)c1ccco1	22µM	·	–	·
N#C/C(=C\c1cccc(OC(=O)c2cccs2)c1)C(N)=O	25µM	·	–	·
Cc1ccccc1C(=O)NCC(c1cccnc1)N1CCc2ccccc21 (stereo not drawn)	·	–	·	–
Cc1nc2ncnn2c(N2CCCC(C(=O)Nc3ccc4c(c3)CCC4)C2)c1C (stereo not drawn)	28µM	–	–	–
Cc1sc(NC(=O)CCCC(=O)O)c(C#N)c1C	–	–	–	–
COc1ccc(C(=O)Nc2ccccn2)cc1	–	–	–	–
COC(CNC(=O)c1ccc2c(c1)nc(C)n2-c1ccc(F)c(F)c1)OC	11µM	–	–	–
CCN(CC)C(=O)c1ccc2c3c(cccc13)C(=O)N(CCc1ccc(OC)c(OC)c1)C2=O	18µM	·	–	·
CCOc1ccc(/C=C(\C#N)C(=O)Nc2sc3c(c2C(=O)OC)C(C(=O)OC)CC3)cc1OC (stereo not drawn)	·	–	·	–
O=C(Cc1ccccc1)NCCc1cccc(Cl)c1	10µM	·	–	·
SMILES	HPGD inh	p53ts 39C kill	12-hLO inh	p53ts 32C tox
O=C(Nc1ccc(N2CCOCC2)cc1)c1ccncc1	–	–	–	–
Cc1cccc2c1-c1sc(C(=O)NCCCN3CCN(c4ccccc4F)CC3)cc1CO2	·	16µM	·	–
Oc1c(C=Nc2cccc3cccnc23)sc2ccccc12	–	·	–	·
COCCCNC(=O)CCCOc1ccccc1	14µM	–	–	–
CCn1c(=NC(=O)CN2C(=O)CCC2=O)sc2c(C)cc(C)cc21	14µM	·	–	·
Cc1ccc(Cn2c(C(=O)O)c(CNCc3cccs3)c3ccc(C)cc32)cc1	·	–	·	–
Cc1cc(Cl)ccc1OCCCC(=O)N1CCOCC1	–	–	–	–
CS(=O)(=O)N1CCc2cc(C(=O)N3CCCCC3)ccc21	3.16µM	–	–	–
Cc1cc(C)n2nc(SCc3nnc(SCc4ccccc4Cl)s3)nc2n1	28µM	·	–	·
O=C(CC1CC2CCC1C2)NCc1cccs1 (stereo not drawn)	16µM	–	–	–
COc1ccc(CC(=O)N2CC(C)CC(C)C2)cc1 (stereo not drawn)	28µM	·	–	·
O=[N+]([O-])c1cc(S(=O)(=O)C(F)(F)F)ccc1Sc1nc2ccccc2[nH]1	–	·	–	·
CCOc1ccc(CNC(=O)CCS(=O)(=O)c2cc3c(cc2Cl)NC(=O)CO3)cc1OC	·	·	·	–
